Screens as filed in PubChem.
Pf growth 48h: P. falciparum growth inhibition at 48 hours (one generation); hit rate 5.9% among 310,000; P. falciparum luciferase growth in erythrocytes, 48 h; Potency, µM (top dose mostly 28.7 µM), without a hit: at the highest dose activity change, negative = inhibition, actives largely listed as inhibitors; AID 504832; active = well fitted inhibition curve with a large enough effect; inconclusive = small, poorly fitted or top-dose-only effect, or another doubt; inactive = no such curve, though single readings can be large or run the other way; also: % is scaled to controls: 0 for no effect and ±100 for the full control effect
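Read-out is firefly luciferase luminescence from an integrated reporter in P. falciparum, so falling signal marks reduced parasite growth. Infected erythrocytes were at 2% hematocrit and 0.1% parasitemia (final) in Albumax-supplemented RPMI 1640.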
Pf growth 96h: P. falciparum growth inhibition at 96 hour, primary screen for plastid delayed-death inhibitors | P. falciparum luciferase reporter growth, 96 h | Potency, µM (highest dose often 28.7 µM), without a hit: at the highest dose activity change, negative = inhibition, actives largely listed as inhibitors | hit rate 6.9% among 320,000 | AID 504834; active = well fitted inhibition curve with a large enough effect; inconclusive = small, poorly fitted or top-dose-only effect, or another doubt; inactive = no such curve, though single readings can be large or run the other way; also: % is scaled to controls: 0 for no effect and ±100 for the full control effect
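Two parasite generations (96 h, 37 C, 5% CO2) of compound exposure in infected erythrocytes (0.05% parasitemia, 2% hematocrit). Luciferase-reporter P. falciparum; decreased luminescence indicates inhibited growth, aimed at apicoplast-acting delayed death.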
NS1 inh: influenza NS1 inhibition; hit rate 0.4% among 270,000; AID 2326; Potency, µM (top dose mostly 46.1 µM), without a hit: at the highest dose activity, positive = more growth; also: actives are rising curves; nearly all actives have a fitted effect of over 50% in size
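A cell-based growth assay was used: compounds that relieve NS1-induced slow growth of budding yeast raise OD600. Assay medium was yeast nitrogen base with ammonium sulphate and -URA supplement, pH 6.0, with 2% galactose.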
SARS PLpro yeast: SARS-CoV PLP inhibition in yeast. S. cerevisiae expressing SARS-CoV PLpro, growth rescue. Potency, µM (titrated, usually from 32.9 µM), without a hit: at the highest dose activity, positive = growth rescue, most hits filed as activators. hit rate 0.19% among 330,000; also: 0% is about no effect; nearly all actives have a fitted effect of over 55% in size
* marks the source's active call; other numbers are inactive results; u = inconclusive; x = not tested or not shown; [ ] = remark or other dose. Hits are enriched below; roughly 10% of the tested compounds scored in any of these assays. Unless noted, calls follow the shape of the full dose curve. Potency is read from the fitted curve at half-maximal effect.

SMILES	Pf growth 48h	Pf growth 96h	NS1 inh	SARS PLpro yeast
CC1=NN(C(N)=S)C(=O)C1N=Nc1ccc(F)cc1 (stereo not drawn)	1.9µM*	19%	-42%	1%
COC(=O)[C@H](Cc1ccccc1)NC(=O)c1ccc2ccccc2n1	207%	215%	-26%	-6%
COc1ccc(C(=O)/C=C/c2cn(CC(O)CN3CCOCC3)c3ccccc23)cc1 (stereo not drawn)	u	5.2µM*	0%	-5%
CCc1noc(C)c1C(=O)N1CCCSC1=Nc1ccccc1C(C)C	15µM*	6.6µM*	x	2%
CCOC(=O)c1cc2c(ccn2C)n1Cc1ccc(C#N)cc1	-4%	4.1µM*	4%	-3%
CC1CCN(C(=O)C2CCCN(S(=O)(=O)c3cccc4nsnc34)C2)CC1 (stereo not drawn)	5%	-29%	9%	x
COc1ccc(C(C)NC(=S)NCc2ccc(F)cc2)cc1 (stereo not drawn)	u	-31%	-33%	20%
Cn1c(/C=C/c2ccc(Cl)cc2)c([N+](=O)[O-])c(=O)n(C)c1=O	u	3%	-41%	-3%
CCCCNC(=O)c1cc2cccc([N+](=O)[O-])c2[nH]1	2.6µM*	u	-4%	-4%
Nc1ccccc1N=Nc1c(S(=O)(=O)O)cc2cc(S(=O)(=O)O)cc(O)c2c1O	x	x	-8%	x
CCCCn1c(N)c(N(CC(C)C)C(=O)c2ccc(S(=O)(=O)N(CC)c3ccccc3)cc2)c(=O)[nH]c1=O	12µM*	u	x	-1%
COc1ccc(C(=O)CC(c2ccccc2)C2CCCCC2=O)cc1 (stereo not drawn)	-23%	x	7%	-1%
Cn1c(C(=O)NCCCN2CCOCC2)cc2c(=O)n(C)c3ccccc3c21	x	-94%	u	8%
Cn1c(=O)c2c(nc(Cc3ccccc3)n2CC(=O)O)n(C)c1=O	x	x	-3%	x
CCCCCn1c(CN2CCN(Cc3ccccc3)CC2)nc2c1c(=O)n(C)c(=O)n2C	8.3µM*	u	-6%	10%
Cc1nc(C(=O)NCCO)cc2c1[nH]c1ccccc12	2%[0.00184 µM]	6%	5%	1%
O=C(NCc1ccccc1)C(c1ccccc1)N(Cc1cccs1)C(=O)c1cnccn1 (stereo not drawn)	-22%	0.26µM*	0%	5%
O=S(=O)(Cc1ccc(Cl)cc1)c1ncc(CO)n1Cc1ccccc1	-16%	-12%	-7%	0%
C[C@]12CC[C@@H]3c4ccc(OC(=O)c5ccccc5)cc4CC[C@H]3[C@@H]1CC[C@@H]2O	u	8.3µM*	-2%	-6%
CCc1ccccc1NC(=O)CNC(=O)c1cccc(S(=O)(=O)N2CCN(Cc3ccccc3)CC2)c1	u	-19%	x	0%
Cc1ccccc1COCCN1CCN(S(=O)(=O)c2ccccc2)CCC1=O	u	u	1%	0%
Cc1ccccc1CN1CCCC(C(=O)Nc2ccccc2Oc2cccnc2)C1 (stereo not drawn)	2.6µM*	3%	-1%	3%
O=C(c1cc(COc2ccccc2)on1)N1CCCC(OCc2cccnc2)C1 (stereo not drawn)	1%	u	-13%	14%
Cc1ccc(C(OCC(O)CNC(CO)C(O)c2ccc([N+](=O)[O-])cc2)c2ccccc2)cc1 (stereo not drawn)	u	u	17%	4%
COC(CNC(=O)c1cn(C)c2ccc(S(=O)(=O)N3CCOCC3)cc2c1=O)OC	-5%	9.3µM*	0%	-2%
SMILES	Pf growth 48h	Pf growth 96h	NS1 inh	SARS PLpro yeast
Clc1ccccc1C(c1ccccc1)(c1ccccc1)n1ccnc1	0.64µM*	1.4µM*	-57%	-24%
Cn1c(=O)n(C)c2cc(NC(=O)CSc3nc4ccccc4c(=O)[nH]3)ccc21	-8%	186%	-21%	-2%
CCOC(=O)c1nnn(-c2nonc2N)c1CN1CCCC1	-13%	0.66µM*	-42%	-4%
O=c1oc(CCCO)cc2ccccc12	x	x	x	1%
Cc1cc(-c2nnc3n2N=C(c2ccccc2Br)CS3)n[nH]1	u	12µM*	2%	1%
Cc1nc2ccccc2n1/N=C/c1ccc([N+](=O)[O-])s1	4.1µM*	4.1µM*	-35%	-30%
CN(C)S(=O)(=O)N1CCc2ccc(NC(=O)c3ccccc3Cl)cc2C1	5%	5.9µM*	-12%	3%
O=C1COC(c2ccccc2O)=NN1CCCN1CCCC1	x	x	0%	x
CC(=O)Nc1ccccc1C(=O)C(=O)Nc1ccccc1	64%	7.4µM*	6%	2%
Cc1nn(CC(=O)Nc2ccc3c(c2)nc2n3CCOC2)c(=O)c2ccccc12	x	35%	-1%	7%
COc1ccc(-c2nc(N/N=C(\C)c3ccc(O)cc3)c3ccccc3n2)cc1	u	-98%	24%	0%
COCCCNC(=O)c1c(N)n(-c2ccc3c(c2)OCO3)c2nc3ccccc3nc12	6.6µM*	11%	-40%	-1%
CCOc1ccc(-c2nc(S(=O)(=O)c3ccccc3)c(NC)o2)cc1	3%	u	8%	-5%
O=C(NCc1ccccn1)c1ccc(OC2CCN(Cc3ccc(Cl)s3)CC2)cc1	u	u	-19%	u
COc1ccc(-n2c(-c3ccc(Cl)cc3)c[n+]3c2CCc2ccccc2-3)cc1	1.9µM*	u	x	-1%
COc1ccc(N2C(=O)CCC(C(=O)O)C2c2ccc(F)cc2)cc1 (stereo not drawn)	4%	2.6µM*	10%	-5%
Cc1nc2c([nH]1)c(=O)n(C)c(=O)n2Cc1ccco1	4%	5.4µM*	-6%	x
O=c1cc(O)nc(SCc2ccccc2)n1-c1ccccc1	8%	-18%	u	-1%
COCCC(=O)N1CCC(Oc2ccc(C(=O)N3CCC(N(C)C)C3)cc2)CC1 (stereo not drawn)	18%	u	1%	-2%
COCCNc1cc(C)nc2c(-c3ccccc3OC)c(C)nn12	-2%	2.3µM*	-1%	-3%
COC(=O)[C@@H](NC(=O)c1cc(COc2cncc(Cl)c2)on1)c1ccccc1	10%	-9%	-8%	-4%
COC(=O)c1c(NC(=O)CCl)sc(C(=O)N2CCOCC2)c1C	u	13%	9%	1%
CCOc1ccc(NC(=O)/C=C/c2ccccc2)c([N+](=O)[O-])c1	9.3µM*	8.3µM*	-3%	2%
O=C(CCc1nc2ccccc2[nH]1)Nc1ccc2c(c1)OCCO2	31%	1µM*	-26%	-1%
O=C(c1cc2c(s1)CCCC2)N1CCN(S(=O)(=O)c2ccccc2C(F)(F)F)CC1	u	12µM*	-8%	21%
O=C(Cc1ccc(F)cc1)Nc1cccc(-c2cn3c(n2)SCC3)c1	-6%	-4%	x	3%
CC(C)Nc1ccc(Nc2ccnc3cc4ccccc4cc23)cc1	0.52µM*	0.59µM*	-9%	-1%
